# From PubChem BioAssay AID1220 (Sanford-Burnham Center for Chemical Genomics, 2008)
# Several values for one entry are separate records, joined by “and”; a condition that tells them apart may be missing. Equal entries are not always repeated. Screen size: about 190,000 compounds; about 1,300 (0.68%) were called active. The entries come from a sample that favours actives as a whole. Unmarked numbers belong to inactive results. Cut-off read from the data, not from the text of the source: active = inhibition above about 50%; inactive = the rest.
# Target: Mannose-6-phosphate isomerase (Homo sapiens) (UniProt P34949)
# Test: MPI inhibition at elevated mannose 6-phosphate – biochemical, fluorescence intensity, high mannose 6-phosphate, primary screen (AID 1220)
# Details: recombinant PMI enzyme, coupled fluorescence intensity; at 20 µM; stronger effect = higher value
# Sequence of Mannose-6-phosphate isomerase (Homo sapiens) (P34949 whole entry, looked up): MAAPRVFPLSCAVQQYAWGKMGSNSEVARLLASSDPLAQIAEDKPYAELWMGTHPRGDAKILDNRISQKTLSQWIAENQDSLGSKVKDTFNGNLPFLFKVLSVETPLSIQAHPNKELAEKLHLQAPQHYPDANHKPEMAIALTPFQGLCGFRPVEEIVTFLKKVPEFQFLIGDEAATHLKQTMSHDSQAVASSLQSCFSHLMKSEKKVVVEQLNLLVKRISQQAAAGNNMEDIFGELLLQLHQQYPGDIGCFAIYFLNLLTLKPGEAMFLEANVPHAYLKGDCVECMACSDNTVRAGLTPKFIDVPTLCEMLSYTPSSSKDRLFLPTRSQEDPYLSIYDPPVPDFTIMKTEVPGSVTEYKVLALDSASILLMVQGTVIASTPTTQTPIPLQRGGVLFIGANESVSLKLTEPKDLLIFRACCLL
row,SMILES,inhibition
1,CCOc1cc(NC(=S)NCCCN2CCOCC2)c(OCC)cc1NC(=O)c1ccccc1C,47.3%
2,O=C(NCc1cccnc1)Nc1cccc(F)c1,-2.6%
3,CC(C)/C(=N/Nc1ccccc1[N+](=O)[O-])c1ccccc1,54.4% (active)
4,O=C(Cc1c(O)c2ccccc2[nH]c1=O)NC1CCCCCC1,5.7%
5,C=CCn1c(N)c(C(=O)NCC2CCCO2)c2nc3ccccc3nc21 (stereo not drawn),57% (active)
6,Cc1ccc(/C=C/C(=O)N2CCCN(C(=O)/C=C/c3ccc(C)cc3)CC2)cc1,2.5%
7,CSc1ccccc1NC(=O)c1onc(C)c1Cl,-2.4%
8,NC(=O)NC(=O)CC1S/C(=N/N=C2/NC(=O)CS2)NC1=O (stereo not drawn),24.9%
9,Cc1oc(/N=C/c2ccc(Cl)cc2Cl)c(C#N)c1C,-5.8%
10,CCOc1cc(Cl)c(NC(C)=O)cc1OCC,-3.5%
11,Cc1ccc(NC(=O)c2ccc(Nc3c([N+](=O)[O-])cc([N+](=O)[O-])cc3[N+](=O)[O-])cc2)cc1,3.9%
12,CC1CCc2c(sc(NC(=O)CSc3nnc(-c4ccccc4)o3)c2C#N)C1 (stereo not drawn),57.2% (active)
13,Cc1ccc2cc(CN(Cc3cccs3)Cc3nnnn3CC3CCCO3)c(=O)[nH]c2c1C (stereo not drawn),0.6%
14,Cc1ncc(CC(=O)n2cc(C(=O)c3cc(F)ccc3O)cn2)s1,8.5%
15,O=C(O)/C=C/C(=O)N1CCN(c2ccccc2F)CC1,2.7%
16,COc1cc2cnc(Cl)nc2cc1OC,54.8% (active)
17,COC(=O)C(C(C)=O)C1=C/C(=N\S(=O)(=O)c2ccc(C)cc2)c2ccccc2C1=O (stereo not drawn),18%
18,O=C(CCN1C(=O)c2ccccc2C1=O)N(CCO)Cc1ccccc1,0.1%
19,CCC(Sc1ncccc1C(=O)O)C(=O)N1CCCC1 (stereo not drawn),-5.9%
20,O=C(COC(=O)c1c2ccccc2cc2ccccc12)Nc1ncc(C(F)(F)F)cc1Cl,2.9%
21,COc1ccc2[nH]c(=O)c(CNc3ccccc3)cc2c1,44.2%
22,CCC(=O)Nc1cccc(C(=O)/C=C/c2ccc(F)cc2)c1,9.5%
23,CC/C(=N/OC(=O)c1cccc(C)c1)C(=O)c1cccs1,-0.6%
24,Cc1c(Cl)cccc1NC(=S)Nc1ccccn1,3.2%
25,Cc1cccc(C(=O)NC(NCCc2ccccc2)C(Cl)(Cl)Cl)c1 (stereo not drawn),1.5%

row,SMILES,inhibition
1,Cn1c2c(c(=O)n(C)c1=O)[C@@H]1c3c(ccc4ccccc34)OC[C@@H]1CO2,-2.5%
2,CCOc1cc(N2CCOCC2)c(OCC)cc1NC(=O)c1ccccc1,28.4%
3,CS(=O)(=O)c1ccc2nc(N)sc2c1,6.1%
4,Nc1ccc2nc(N3CCOCC3)sc2c1,59.7% (active)
5,Cc1nn(CC(=O)Nc2sc3c(c2C#N)CCC(C(C)(C)C)C3)c(C)c1[N+](=O)[O-] (stereo not drawn),21%
6,COC(C(=O)Nc1ccc(F)cc1F)c1ccccc1 (stereo not drawn),0.3%
7,Cc1c(OCC(F)(F)F)ccnc1CS(=O)c1nc2ccccc2[nH]1 (stereo not drawn),4.7% and 13.1%
8,COc1cc(O)c(NC(C)=O)c2nonc12,62.4% (active)
9,Cc1nc(-c2ccncc2)sc1C(=O)Nc1ccc(Cl)cc1,6.1%
10,CC(C)(Cl)C1Cc2cc3ccc(=O)oc3cc2O1 (stereo not drawn),-9.9%
11,CCn1c(SCC(=O)c2ccc(C)cc2)nnc1-c1ccoc1C,-13.6%
12,Nc1nc2nccc(-c3ccccn3)n2n1,4.4%
13,CCOc1cc(N2CCOCC2)c(OCC)cc1NC(=O)c1nc2nc(C)cc(C)n2n1,14.6%
14,Cc1c(-n2cc(C(=O)O)c(=O)c3cc(F)c(N4CCCC4)c(F)c32)c(=O)n(-c2ccccc2)n1C,16%
15,O=C(Nc1ccc2c(c1)OCO2)Nc1ccc2c(c1)OCO2,15.8%
16,O=C(NCc1cccnc1)NC1CCCN1S(=O)(=O)c1ccc(Cl)cc1 (stereo not drawn),-3.5%
17,CCn1c(SCC(=O)NCc2ccccc2)nc2c(c1=O)SC(C)C2 (stereo not drawn),2.5%
18,COc1ccc(C(=O)c2ccc(OC)c3cccc(O)c23)cc1OC,14.7%
19,CCc1ccc2c(c1)C(c1cccs1)=NNC(c1cccnc1)=N2,3.3%
20,Cc1ccc2ccc(C(Nc3ccccn3)c3ccccc3)c(O)c2n1 (stereo not drawn),11.4%
21,CC(NC(=S)Nc1cccc(C(F)(F)F)c1)C(C)(C)C (stereo not drawn),54.2% (active)
22,Nc1nc(-c2ccc(-c3ccccc3)cc2)cs1,-2.8%
23,Cc1cc(-c2ccccc2)nc(N(C)N)c1S(C)(=O)=O,-2.2%
24,CC(Sc1nc(NCc2ccccc2)nc(N2CCOCC2)n1)C(=O)Nc1ccccc1 (stereo not drawn),12.4%
25,O=C(NC(=S)Nc1ccccc1N1CCOCC1)c1sc2ccccc2c1Cl,7.5%

row,SMILES,inhibition
1,CCOC(=O)c1ccc(NC2OC(=O)c3ccccc32)cc1 (stereo not drawn),-0.5%
2,CC(=O)Nc1nc(C(=O)O)cs1,6.8%
3,Cc1ccc(Cl)cc1NC(=S)N(CCCN1CCOCC1)Cc1ccco1,-6.2%
4,Cc1c2c(c(C)n1C)C(C(=O)NC1CCCCC1)N(Cc1ccccc1)C2=O (stereo not drawn),-4.7%
5,CCCC(=O)Nc1cc(OC)c(NC(=O)NC2CCCCC2)cc1OC,51.8% (active)
6,O=C(NC(=S)N1CCN(Cc2ccccc2)CC1)c1ccccc1,13%
7,COC(=O)Cc1csc(Nc2ccc(F)c(Cl)c2)n1,-0.3%
8,Cc1ccccc1NC(=S)Nc1ccc2cn[nH]c2c1,61.3% (active)
9,CC1C2CC(C(S(=O)(=O)N3CCOCC3)C2=O)C1(C)C (stereo not drawn),8.3%
10,O=C1CN(CC(=O)N2CCCCC2)c2ccccc2O1,51.6% (active)
11,COC(=O)c1cccc(NC(=O)c2cccs2)c1C,10.7%
12,CC(=O)N(C(C)=O)n1c(/C=C/c2cccc([N+](=O)[O-])c2)nc2ccccc2c1=O,15.3%
13,O=c1[nH]c2cc3c(cc2cc1CN(CC1CCCO1)S(=O)(=O)c1ccccc1)OCCO3 (stereo not drawn),4.9%
14,COc1ccc(N=Cc2cc(Cl)ccc2O)cc1Cl,40.6%
15,COc1ccc(NC(=O)c2ccco2)cc1N,58.3% (active)
16,CCc1ccc(O)c(N=Cc2cccc(C)c2O)c1,17.4%
17,COc1ccc(C(c2sc3nc(C)nn3c2O)N2CCCCC2)cc1 (stereo not drawn),4.3%
18,CNc1oc(-c2ccc(Cl)cc2)nc1C#N,0.9%
19,CCOC(=O)N1CCN(Cc2ccccn2)CC1,-7.5%
20,CCNC1=C(Cl)C(=O)c2ccccc2C1=O,15.6%
21,O=C(c1ccco1)c1coc2c1cc(O)c1ccccc12,51.1% (active)
22,Cc1ccc(C2C(C#N)=C(N)Oc3n[nH]c(C)c32)cc1 (stereo not drawn),8.4%
23,CCN(CC)C(=O)Cn1cc(S(=O)(=O)CC(=O)Nc2ccc3c(c2)OCCO3)c2ccccc21,1.2%
24,CCOC(=O)c1nn(-c2ccc(C)cc2)cc1O,1.2%
25,CC(C)c1ccc(CNC(=O)C(=O)Nc2nccs2)cc1,-3.8%

row,SMILES,inhibition
1,Cc1sc2nc(C(C)Nc3ccccc3N3CCOCC3)[nH]c(=O)c2c1C (stereo not drawn),26.7%
2,Cc1ccc(C(=O)N/C(=C\c2cccs2)c2nc3ccccc3[nH]2)cc1,57.5% (active)
3,CCC(C)(C(=O)NC1CCCC1)N(Cc1cccs1)C(C)=O (stereo not drawn),0.2%
4,N#Cc1ccsc1NC(=O)CN1CCN(c2ccc(O)cc2)CC1,54.7% (active)
5,Cc1ccc(NC(=O)c2cc3ccccc3o2)cc1S(=O)(=O)N(C)C,36.9%
6,O=S(=O)(Nc1cc(Sc2cccc3cccnc23)c(O)c2ccccc12)c1ccc(F)cc1,51.1% (active)
7,CC(=O)c1cc2c(cc1NC(=O)CN1CCN(c3ccc(F)cc3)CC1)OCO2,5.5%
8,O=C(Nc1ccc(F)cc1)N1CCOCC1,1.9%
9,COc1ccc(NC(=O)Nc2ccc(C(=O)N3CCOCC3)cc2)c(OC)c1,0.2%
10,N#CC1=C2SCN(c3ccccc3)CN2C(=O)CC1c1c(Cl)cccc1Cl (stereo not drawn),23.8%
11,O=C1C(c2ccc(F)cc2)N(Cc2ccc3c(c2)OCO3)C(=O)CN1C1CCCC1 (stereo not drawn),7.2%
12,COc1ccc(-n2c(SCC(=O)Nc3nccs3)nc3c(c2=O)SCC3)cc1,11.9%
13,C=CCc1cccc(/C=N/NC(=O)CNc2ccccc2)c1O,-4.5%
14,Oc1ccc(N=Cc2ccc(OCc3ccccc3)cc2)cc1,58.5% (active)
15,COc1ccc(N)cc1-n1cnnn1,-5.6%
16,CCOC(=O)CCC(NC(=O)CCCCCCCCC(=O)NC(CCC(=O)OCC)C(=O)OCC)C(=O)OCC (stereo not drawn),6.1%
17,O=C(Nc1cccn(Cc2c(F)cccc2Cl)c1=O)NC1CCCCC1,17.3%
18,COc1ccc(C(=O)Oc2c(CN3CCOCC3)cc(Cl)c3cccnc23)cc1,22.5%
19,Fc1ccc(NC(=S)N2CCn3cccc3C2c2cccnc2)cc1 (stereo not drawn),1%
20,O=C(NCc1ccco1)C(=O)NCC1OCCCN1S(=O)(=O)c1ccccc1 (stereo not drawn),-6.2%
21,CCN(CC)P(=O)(Nc1ccc(SC(F)F)cc1)c1ccc(N(C)C)cc1NC(=O)c1ccco1 (stereo not drawn),35.4%
22,Cc1nc2ccc(NC(=S)NCCCO)cc2nc1C,-2.9%
23,Cc1cc(C)c(S(=O)(=O)c2ccccc2)c(Cl)n1,5.7%
